Results on eight compounds are retold here after PubChem BioAssay (EPA / NIEHS).

Where “and” joins values, the source holds several entries; their conditions need not be identical. Identical values can stand only once. Results filed as inconclusive are left out. A structure can be active in one record and inactive in another. Calls of active or inactive are those of the source. How the source made its calls, unless noted: active means hit-call score of the fitted dose curve at least 0.9, where 1 is the maximum; inconclusive means response in the unintended direction; inactive means score below 0.9.

The target of assay [1] is human Norepinephrine Transporter (NET), SLC6A2 (gene 6530) (UniProt P23975). The assay is described as follows: NVS_TR_hNET: NovaScreen (NVS) Transporter Assay for human Norepinephrine Transporter (NET) (AID 2283377).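 Further: cell-free membrane protein extracted from CHO cells expressing human NET.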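 On AC50: displacement of radioligand from human NET seen as loss of scintillation signal.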 The method, boiled down: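 Scintillation counts of filter-retained radioligand served as the readout, taken 1 h post-dosing in a cell-free CHO-derived system. Test chemicals ran first at 25 uM in duplicate; confirmed hits were retested across concentrations.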
Chain of human Norepinephrine Transporter (NET), SLC6A2 (gene 6530) (P23975 whole entry, looked up): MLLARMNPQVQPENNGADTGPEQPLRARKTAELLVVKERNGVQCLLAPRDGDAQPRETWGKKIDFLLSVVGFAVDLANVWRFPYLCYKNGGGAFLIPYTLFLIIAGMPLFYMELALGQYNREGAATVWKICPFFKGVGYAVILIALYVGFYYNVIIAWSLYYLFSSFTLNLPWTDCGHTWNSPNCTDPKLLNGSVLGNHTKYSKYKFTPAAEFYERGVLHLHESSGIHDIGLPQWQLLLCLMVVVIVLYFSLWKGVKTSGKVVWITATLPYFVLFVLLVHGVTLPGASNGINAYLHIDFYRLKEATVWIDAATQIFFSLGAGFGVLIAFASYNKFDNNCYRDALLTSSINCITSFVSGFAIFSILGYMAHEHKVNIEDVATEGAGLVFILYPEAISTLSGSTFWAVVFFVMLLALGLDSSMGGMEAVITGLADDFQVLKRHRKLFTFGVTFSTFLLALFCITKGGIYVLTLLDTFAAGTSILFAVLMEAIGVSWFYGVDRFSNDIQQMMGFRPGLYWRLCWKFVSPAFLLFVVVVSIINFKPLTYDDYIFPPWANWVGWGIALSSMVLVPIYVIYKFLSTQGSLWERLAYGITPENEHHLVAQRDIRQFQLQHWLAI

Assay [2] has as its target mouse Estrogen Receptor alpha (Era), Esr1 (gene 13982) (UniProt P19785). Description: NVS_NR_mERa: NovaScreen (NVS) Nuclear Receptor Binding Assay for mouse Estrogen Receptor alpha (Era) (AID 2283378).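 Further: hit means loss of bound radioligand signal relative to DMSO.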 In short, it runs like this: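 Extracted mouse Era incubated with tritiated or iodinated radioligand plus test chemical, 18 h. Bound fraction separated on filters, counted by scintillation. DMSO = negative control/baseline; duplicate single-point at 25 uM, then concentration-response follow-up.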

The target in assay [3] is Estrogen receptor beta (Homo sapiens) (UniProt Q92731). The assay is described as follows: OT_ER_ERbERb_1440: Odyssey Thera (OT) 24-hour HEK293T Protein-Complementation Assay for Estrogen Receptor-beta/-beta Homodimer (AID 2283380).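 Further: fluorescence gain from ER beta LBD homodimer complementation read by laser scanning cytometry; scored as signal increase over DMSO baseline for both agonists and antagonists.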 The method, boiled down: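 Fluorescence increase, nuclear for agonists or whole-cell for antagonists, relative to DMSO vehicle, quantified by laser scanning cytometer after fixation and Draq5 staining. Readout from 24 h treatment of HEK293T cells carrying complementation-paired ER beta LBD (aa 310-547).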
Chain of Estrogen receptor beta (Homo sapiens) (Q92731 whole entry, looked up, the tested form may be a part): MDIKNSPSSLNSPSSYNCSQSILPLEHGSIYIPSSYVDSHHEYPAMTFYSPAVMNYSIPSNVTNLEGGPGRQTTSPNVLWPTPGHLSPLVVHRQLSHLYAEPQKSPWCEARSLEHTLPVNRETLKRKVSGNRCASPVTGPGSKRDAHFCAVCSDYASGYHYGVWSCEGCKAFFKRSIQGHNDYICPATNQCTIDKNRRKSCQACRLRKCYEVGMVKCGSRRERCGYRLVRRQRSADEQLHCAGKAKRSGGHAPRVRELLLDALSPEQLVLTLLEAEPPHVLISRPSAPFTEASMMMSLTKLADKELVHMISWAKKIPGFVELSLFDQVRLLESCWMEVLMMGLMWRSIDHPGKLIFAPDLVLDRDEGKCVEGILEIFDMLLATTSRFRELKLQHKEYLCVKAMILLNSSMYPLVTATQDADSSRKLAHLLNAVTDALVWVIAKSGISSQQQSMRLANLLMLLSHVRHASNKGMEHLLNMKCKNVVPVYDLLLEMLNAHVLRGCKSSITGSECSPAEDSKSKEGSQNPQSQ

The target in assay [4] is Estrogen receptor (Homo sapiens) (UniProt P03372). The assay is described as follows: OT_ERa_GFPERaERE_0480: Odyssey Thera (OT) 8-hour HeLa Transcription Induction Assay for Estrogen Receptor (AID 2283381; active means hit-call score of the fitted dose curve at least 0.9, where 1 is the maximum; inactive means score below 0.9). In short, it runs like this:
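Cells (HeLa) receive compound; after 8 h, reporter fluorescence is imaged and quantified by high-content analysis. Gain-of-signal relative to DMSO gives the endpoint.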

The target is the same in assay [5]. The assay is described as follows: OT_ERa_GFPERaERE_0120: Odyssey Thera (OT) 2-hour HeLa Transcription Induction Assay for Estrogen Receptor (AID 2283382). In short, it runs like this:
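Measures ESR1 pathway reporter gain-of-signal in HeLa cells after a 2-hour treatment, detected as fluorescent protein induction by microscopy, DMSO as baseline.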

Assay [6] concerns the target Retinoic acid receptor RXR-alpha (Homo sapiens) (UniProt P19793). Description: OT_NURR1_NURR1RXRa_1440: Odyssey Thera (OT) 24-hour HEK293T Protein Complementation Assay for Nurr1/retinoid X receptor (RXR) (AID 2283386). The method, boiled down: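 Measured as fluorescence from a reconstituted split reporter, this 24 h HEK293T complementation assay scores compound-induced gain of Nurr1/RXRα association relative to DMSO.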

The target of assay [7] is Peroxisome proliferator-activated receptor gamma (Homo sapiens) (UniProt P37231). The assay is described as follows: OT_PPARg_PPARgSRC1_0480: Odyssey Thera (OT) 8-hour Protein-Complementation Assay for Peroxisome Proliferator-activated Receptor Gamma / SRC-1 Co-activator (AID 2283387).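 Further: nuclear to cytoplasmic split Venus YFP fluorescence ratio reporting PPARg SRC-1 interaction.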 The method, boiled down: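 Split-YFP (IFP1/IFP2) PPARg/SRC-1 reporter, HEK293T, 37 °C, 5% CO2; 8 h compound; formaldehyde fix + Draq5; high-content imaging, N/C ratio, ≥350 cells/image, positive direction vs DMSO.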
Chain of Peroxisome proliferator-activated receptor gamma (Homo sapiens) (P37231 whole entry, looked up): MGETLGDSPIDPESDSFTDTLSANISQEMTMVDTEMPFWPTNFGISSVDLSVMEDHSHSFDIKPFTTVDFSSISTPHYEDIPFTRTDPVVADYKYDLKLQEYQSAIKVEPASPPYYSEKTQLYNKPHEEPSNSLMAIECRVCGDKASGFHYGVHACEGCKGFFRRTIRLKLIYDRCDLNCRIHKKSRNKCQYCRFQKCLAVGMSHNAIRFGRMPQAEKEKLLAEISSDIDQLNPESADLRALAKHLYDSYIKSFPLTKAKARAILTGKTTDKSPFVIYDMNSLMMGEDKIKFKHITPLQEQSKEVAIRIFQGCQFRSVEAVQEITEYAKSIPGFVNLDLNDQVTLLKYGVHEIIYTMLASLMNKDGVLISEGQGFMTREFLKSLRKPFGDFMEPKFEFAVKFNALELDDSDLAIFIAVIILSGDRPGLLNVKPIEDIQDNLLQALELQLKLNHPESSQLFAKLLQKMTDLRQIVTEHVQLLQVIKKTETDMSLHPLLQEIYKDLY

For assay [8] the target is unchanged. The assay is described as follows: OT_PPARg_PPARgSRC1_1440: Odyssey Thera (OT) 24-hour Protein-Complementation Assay for Peroxisome Proliferator-activated Receptor Gamma/ SRC-1 Co-activator (AID 2283388).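 Further: nuclear to cytoplasmic ratio of reconstituted Venus YFP fluorescence in fixed imaged cells.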 The method, boiled down:
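Protein-fragment complementation between PPARg and coactivator SRC-1 was measured by fluorescence imaging in transiently transfected HEK293T cells after 24 h treatment. Signal was quantified as N/C ratio in the 488 nm channel, with DMSO as negative control.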

Assay [9] has as its target Retinoic acid receptor RXR-alpha (Homo sapiens) (UniProt P19793). Description: OT_NURR1_NURR1RXRa_0480: Odyssey Thera (OT) 8-hour HEK293T Protein Complementation Assay for Nurr1/retinoid X receptor (RXR) (AID 2283385). The method, boiled down:
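Compounds are applied to HEK293T cells carrying Nurr1 and RXRα linked to reporter fragments. After 8 h, fluorescence intensity reports heterodimer formation, with DMSO as baseline.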

A short description of assay [10]: CEETOX_H295R_11DCORT: CeeTox H295R High-throughput Steroidogenesis Assay for 11-Deoxycortisol (11DCORT) (AID 2283432; active means hit-call score of the fitted dose curve at least 0.9, where 1 is the maximum; inactive means score below 0.9;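 on AC50: human adrenal H295R cells prestimulated with 10 µM forskolin for 48 h; 11-deoxycortisol secreted into the medium measured by LC-MS/MS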). Particulars: actives raise or lower the signal. The method, boiled down: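 Steroidogenesis in human H295R cells: 48 h chemical exposure after forskolin priming, 11-deoxycortisol measured by LC-MS/MS.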
Assay [11] can be described thus: CEETOX_H295R_OHPREG: CeeTox H295R High-throughput Steroidogenesis Assay for OH-Pregnenolone (OHPREG) (AID 2283434; active means hit-call score of the fitted dose curve at least 0.9, where 1 is the maximum; inactive means score below 0.9). The note with it: actives raise or lower the signal. In short, it runs like this:
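Hormone levels in spent medium were measured by tandem mass spectrometry following liquid-liquid extraction. Cells (H295R) had been forskolin-stimulated (10 uM, 48 h) before a 48 h chemical exposure at 0.1% DMSO, with activity fitted in both directions against DMSO.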

The nature of assay [12]: CEETOX_H295R_OHPROG: CeeTox H295R High-throughput Steroidogenesis Assay for OH-Progesterone (OHPROG) (AID 2283435; active means hit-call score of the fitted dose curve at least 0.9, where 1 is the maximum; inactive means score below 0.9;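 on AC50: 17alpha-hydroxyprogesterone secreted into medium measured by HPLC-MS/MS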). Particulars: actives raise or lower the signal. In short, it runs like this: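 Secreted 17alpha-hydroxyprogesterone is read by tandem MS from media of forskolin-primed H295R cells dosed with chemical for 48 h. Activity is fitted in both directions against DMSO baseline; cytotoxic concentrations are re-tested diluted.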

Assay [13] can be described thus: CEETOX_H295R_CORTIC: CeeTox H295R High-throughput Steroidogenesis Assay for Corticosterone (CORTIC) (AID 2283437; active means hit-call score of the fitted dose curve at least 0.9, where 1 is the maximum; inactive means score below 0.9;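 further: corticosterone secreted into medium quantified by mass spectrometry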). The note with it: actives raise or lower the signal. The method, boiled down: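 Corticosterone secreted into medium is measured by reverse-phase HPLC with tandem MS following liquid-liquid extraction. Cells are forskolin-stimulated (10 uM, 48 h) before 48 h test exposure; activity fitted in both directions against DMSO.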

Assay [14] can be described thus: CEETOX_H295R_CORTISOL: CeeTox H295R High-throughput Steroidogenesis Assay for Cortisol (AID 2283438; active means hit-call score of the fitted dose curve at least 0.9, where 1 is the maximum; inactive means score below 0.9;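 further: cortisol secreted into medium quantified by LC-MS/MS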). The note with it: actives raise or lower the signal. In short, it runs like this:
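Human adrenocortical H295R cells (passage ≤10) received test chemicals for 48 h after forskolin priming. Secreted cortisol was measured by LC-MS/MS.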

Assay [15] in a line: CEETOX_H295R_DOC: CeeTox H295R High-throughput Steroidogenesis Assay for DOC (AID 2283439; active means hit-call score of the fitted dose curve at least 0.9, where 1 is the maximum; inactive means score below 0.9). Particulars: actives raise or lower the signal. The method, boiled down: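 Secreted DOC was quantified from H295R media by HPLC-MS/MS after 48 h chemical exposure following 48 h forskolin (10 uM) prestimulation. Values were fitted in both directions relative to DMSO, the negative control and baseline.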

Assay [16] in a line: CEETOX_H295R_ESTRADIOL: CeeTox H295R High-throughput Steroidogenesis Assay for Estradiol (AID 2283440; active means hit-call score of the fitted dose curve at least 0.9, where 1 is the maximum; inactive means score below 0.9;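 further: estradiol secreted into medium quantified by LC-MS/MS after dansyl derivatisation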). Particulars: actives raise or lower the signal. The method, boiled down: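 Estradiol secreted into the medium was measured by tandem mass spectrometry after liquid-liquid extraction and dansylation. Human H295R cells had been forskolin-primed (10 uM, 48 h) before a 48 h chemical exposure with 0.1% DMSO.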

For assay [17], the target named is Bile acid receptor (Homo sapiens) (UniProt Q96RI1). Description: OT_FXR_FXRSRC1_0480: Odyssey Thera (OT) 8-hour HEK293T Protein-Complementation Assay for Farnesoid X receptor/SRC-1 Co-activator (AID 2283383). In short, it runs like this: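 Co-activator recruitment to FXR was measured in living HEK293T cells, where interaction of the two fused partners restored an active fluorescent reporter. Signal gain after 8 h treatment was referenced to DMSO.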
Chain of Bile acid receptor (Homo sapiens) (Q96RI1 whole entry, looked up, the tested form may be a part): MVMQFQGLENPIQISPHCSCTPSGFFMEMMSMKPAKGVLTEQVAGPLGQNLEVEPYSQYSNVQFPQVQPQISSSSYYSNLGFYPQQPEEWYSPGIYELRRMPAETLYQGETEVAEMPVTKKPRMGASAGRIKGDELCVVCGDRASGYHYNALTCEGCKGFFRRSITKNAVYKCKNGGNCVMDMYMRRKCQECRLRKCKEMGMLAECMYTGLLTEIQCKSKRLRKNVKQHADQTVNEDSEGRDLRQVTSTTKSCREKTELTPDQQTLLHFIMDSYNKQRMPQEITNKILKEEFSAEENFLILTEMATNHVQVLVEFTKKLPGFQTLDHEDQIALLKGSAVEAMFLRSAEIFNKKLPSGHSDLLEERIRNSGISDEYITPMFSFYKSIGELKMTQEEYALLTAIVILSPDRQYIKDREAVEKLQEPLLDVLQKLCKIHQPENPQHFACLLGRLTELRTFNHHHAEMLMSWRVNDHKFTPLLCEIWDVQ

The target is the same in assay [18]. The assay is described as follows: OT_FXR_FXRSRC1_1440: Odyssey Thera (OT) 24-hour HEK293T Protein-Complementation Assay for Farnesoid X receptor/SRC-1 Co-activator (AID 2283384). The method, boiled down:
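Cell-based binding reporter: interaction of FXR with SRC-1 brings reporter fragments together, giving a fluorescence signal read 24 h after dosing of HEK293T cells.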

In assay [19] the target is Agonist Androgen Response Element (ARE), AR (gene 367) (UniProt P10275). The assay is described as follows: OT_AR_ARELUC_AG_1440: Odyssey Thera (OT) 24-hour CHO-K1 Luciferase Assay for Agonist Androgen Response Element (ARE) (AID 2283379). The method, boiled down: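 Agonist mode, 24 h exposure in CHO-K1 ARE-luciferase cells; values reflect luminescence induction over vehicle.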
Chain of Agonist Androgen Response Element (ARE), AR (gene 367) (P10275 whole entry, looked up): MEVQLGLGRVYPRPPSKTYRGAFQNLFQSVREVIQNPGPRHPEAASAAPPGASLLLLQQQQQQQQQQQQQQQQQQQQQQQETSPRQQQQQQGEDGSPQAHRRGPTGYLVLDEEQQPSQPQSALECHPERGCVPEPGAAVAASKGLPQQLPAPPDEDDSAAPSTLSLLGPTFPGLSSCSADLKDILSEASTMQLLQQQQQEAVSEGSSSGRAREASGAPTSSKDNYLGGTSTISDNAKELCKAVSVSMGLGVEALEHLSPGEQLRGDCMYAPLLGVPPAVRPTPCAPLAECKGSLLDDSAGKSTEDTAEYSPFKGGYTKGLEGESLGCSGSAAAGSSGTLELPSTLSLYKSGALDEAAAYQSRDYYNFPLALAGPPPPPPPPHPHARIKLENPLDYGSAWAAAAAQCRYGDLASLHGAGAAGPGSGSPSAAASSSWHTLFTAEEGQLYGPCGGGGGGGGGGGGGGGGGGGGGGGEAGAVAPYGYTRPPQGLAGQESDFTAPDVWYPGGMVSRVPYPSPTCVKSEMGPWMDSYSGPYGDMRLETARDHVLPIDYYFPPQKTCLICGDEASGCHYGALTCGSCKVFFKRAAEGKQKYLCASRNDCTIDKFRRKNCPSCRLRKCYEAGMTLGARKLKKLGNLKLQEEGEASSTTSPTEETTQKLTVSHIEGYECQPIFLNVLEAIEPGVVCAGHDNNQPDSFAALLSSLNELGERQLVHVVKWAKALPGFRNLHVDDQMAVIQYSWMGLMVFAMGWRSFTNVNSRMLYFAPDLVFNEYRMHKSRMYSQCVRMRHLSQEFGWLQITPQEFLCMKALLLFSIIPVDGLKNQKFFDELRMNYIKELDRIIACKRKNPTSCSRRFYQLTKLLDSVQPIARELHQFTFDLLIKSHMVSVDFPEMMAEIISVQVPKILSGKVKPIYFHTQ

Chain of Estrogen receptor (Homo sapiens) (P03372 whole entry, looked up): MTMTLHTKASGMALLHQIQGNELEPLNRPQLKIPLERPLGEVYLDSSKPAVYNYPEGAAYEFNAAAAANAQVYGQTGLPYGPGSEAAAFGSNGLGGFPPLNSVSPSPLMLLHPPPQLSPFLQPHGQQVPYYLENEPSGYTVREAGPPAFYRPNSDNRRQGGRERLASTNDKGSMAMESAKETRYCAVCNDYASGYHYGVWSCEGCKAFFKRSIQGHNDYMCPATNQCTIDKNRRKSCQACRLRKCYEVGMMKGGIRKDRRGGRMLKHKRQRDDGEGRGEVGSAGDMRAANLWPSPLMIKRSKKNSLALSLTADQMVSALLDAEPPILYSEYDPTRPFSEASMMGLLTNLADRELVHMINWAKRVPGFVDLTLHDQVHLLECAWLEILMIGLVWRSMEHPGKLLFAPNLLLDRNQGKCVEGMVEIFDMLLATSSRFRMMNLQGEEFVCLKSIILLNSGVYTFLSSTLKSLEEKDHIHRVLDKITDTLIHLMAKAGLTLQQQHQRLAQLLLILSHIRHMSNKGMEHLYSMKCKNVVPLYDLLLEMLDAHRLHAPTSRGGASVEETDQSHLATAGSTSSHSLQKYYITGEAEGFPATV
Chain of Retinoic acid receptor RXR-alpha (Homo sapiens) (P19793 whole entry, looked up, the tested form may be a part): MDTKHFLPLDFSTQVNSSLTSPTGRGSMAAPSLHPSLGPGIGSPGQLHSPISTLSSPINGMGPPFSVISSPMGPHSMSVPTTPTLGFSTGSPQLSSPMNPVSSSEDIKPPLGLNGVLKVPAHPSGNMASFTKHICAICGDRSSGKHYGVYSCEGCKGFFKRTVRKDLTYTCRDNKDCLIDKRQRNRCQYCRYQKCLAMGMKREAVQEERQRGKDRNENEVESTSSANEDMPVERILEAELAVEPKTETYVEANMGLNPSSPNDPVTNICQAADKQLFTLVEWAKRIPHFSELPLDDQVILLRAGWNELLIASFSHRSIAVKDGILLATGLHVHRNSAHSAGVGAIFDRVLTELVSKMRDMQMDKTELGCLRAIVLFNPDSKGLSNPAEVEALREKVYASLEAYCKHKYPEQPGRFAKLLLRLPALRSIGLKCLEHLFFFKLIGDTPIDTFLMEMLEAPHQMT
Chain of mouse Estrogen Receptor alpha (Era), Esr1 (gene 13982) (P19785 whole entry, looked up): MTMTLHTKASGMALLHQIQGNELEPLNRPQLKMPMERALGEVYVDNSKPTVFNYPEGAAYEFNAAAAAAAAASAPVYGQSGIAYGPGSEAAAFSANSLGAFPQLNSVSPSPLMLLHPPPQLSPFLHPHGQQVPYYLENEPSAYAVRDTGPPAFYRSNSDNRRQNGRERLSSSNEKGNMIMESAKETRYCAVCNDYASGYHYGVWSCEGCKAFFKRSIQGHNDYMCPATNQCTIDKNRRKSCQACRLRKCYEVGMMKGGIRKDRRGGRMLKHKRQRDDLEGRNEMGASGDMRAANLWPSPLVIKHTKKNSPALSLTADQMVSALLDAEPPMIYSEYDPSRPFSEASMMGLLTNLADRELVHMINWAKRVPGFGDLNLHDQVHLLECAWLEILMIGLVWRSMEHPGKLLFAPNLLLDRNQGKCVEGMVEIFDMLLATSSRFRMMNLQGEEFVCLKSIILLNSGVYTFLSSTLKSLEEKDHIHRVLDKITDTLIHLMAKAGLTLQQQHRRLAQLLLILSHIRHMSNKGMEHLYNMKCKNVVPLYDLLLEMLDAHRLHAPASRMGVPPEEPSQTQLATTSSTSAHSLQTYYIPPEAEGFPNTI

Regarding `CC(C)C(=O)OCC(C)(C)C(OC(=O)C(C)C)C(C)C` (centres undefined), the outcome in assay [1], in assay [2], in assay [3], in assay [4], in assay [5] and in assay [6] was inactive. Further, the call in assay [7] and in [8] was inactive.
For orientation: AC50 means the concentration at which the activity in the assay is half-maximal. For the compound `CCCCCCCCCc1ccc(O)cc1`, the compound was classed as inactive in [2], in assay [4], in assay [5], in assay [9], in [7] and in assay [8]. The AC50 was 12.5 µM (active) and 12.1 µM (active) in [3]; 50 µM (active) in assay [9]; 79.1 µM (active) and 85.9 µM (active) in [6].
On to `O=C(O)C(F)(F)C(F)(F)C(F)(F)C(F)(F)C(F)(F)C(F)(F)C(F)(F)C(F)(F)C(F)(F)F`, for which the AC50 in [1] was 25 µM (active). Also, the compound was classed as inactive in [2], in [4], in assay [5], in assay [9], in assay [6] and in [7]. Further, in assay [8], the outcome was inactive.
Consider `Nc1ccc(-c2ccc(N)cc2)cc1`, for which the AC50 in assay [1] was 11.8 µM (active); in [10], 79.6 µM (active); in assay [11], 14.3 µM (active); in assay [12], 37.4 µM (active); in [13] it was 2.96 µM (active); in assay [14], 65.8 µM (active). Also, the AC50 in [15] is 17.7 µM (active). Besides, the result in [3], in assay [4], in [5], in assay [9], in [6] and in assay [7] was inactive. The call in assay [8] and in assay [16] was inactive.
In the case of `ClC1=C(Cl)[C@]2(Cl)[C@@H]3[C@H]4C[C@H]([C@@H]5O[C@H]45)[C@@H]3[C@@]1(Cl)C2(Cl)Cl`, the outcome in [2], in assay [4], in assay [9], in [6], in [7] and in assay [8] was inactive. In assay [13], the call was inactive. The AC50 in assay [10] was 7.42 µM (active); in assay [11] it was 1.48 µM (active); in assay [12], 13 µM (active); in assay [14] it was 5.13 µM (active); in assay [15], 14.6 µM (active).
In the case of `CCOCCOC(C)=O`, the compound was called inactive in [2], in assay [4], in assay [5], in assay [9], in [7] and in assay [8]. For the same compound, the call in assay [10], in [11], in [12], in assay [13], in assay [14] and in [15] was inactive.
Consider `Oc1ccc(Cl)cc1Cl`, for which the results for the concentration at half-maximal activity (AC50) in [1], in assay [12] and in [16] were 9.75 µM (active), 22.2 µM (active) and 17 µM (active), respectively. For the same compound, the outcome in assay [2], in assay [3], in [4], in assay [5], in assay [17] and in assay [18] was inactive. Further, the compound was called inactive in [9], in assay [7], in assay [8], in [10], in assay [11] and in assay [13]. Besides, the outcome in [14] and in [15] was inactive.
As to `O=C(N[C@H]1CN2CCC1CC2)c1cc2ccoc2cn1`, the AC50 in [19] was 71.8 µM (active). Besides, the call in assay [3], in [4], in [5], in assay [9], in assay [6] and in assay [7] was inactive. Moreover, the compound was classed as inactive in assay [8].
